Bioassay records (PubChem BioAssay)
CYP2C19 inh = inhibitors of human CYP2C19 | P33261 | CYP2C19 Supersomes, luciferin-H EGE luminescence, 30 min | inhibition, % at 5 µM | 96,000 tested, 21% active | AID 778;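 active means CYP2C19 inhibition above a set limit at 5 µM in the primary screen, cut at about 50% in these data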;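 further: plate controls were negative control wells for no effect and 2.5 mM tranylcypromine positive control for full effect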
CYP2C9 activ = CYP2C9 (human) activation. recombinant CYP2C9, luciferin-H conversion, luminescence; stronger effect = higher value; factor 1 = untreated enzyme, 0 = blocked. 96,000 tested, 1.4% active. activation factor at 5 µM;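 active means activation factor of 2 or more for CYP2C9 at a 5 µM dose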;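 further: 0 = sulfaphenazole-blocked wells and 1 = vehicle-only wells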
EphB4 ephrin blk = antagonists of human EphB4-ephrin-B2 interaction. EphB4 LBD / TNYL-RAW-Alexa532 peptide, fluorescence polarization. inhibition, % at 7 µM. 97,000 tested, 0.15% active. AID 720;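 active means inhibition above the screen-wide mean inhibition plus 3 SD, cut at about 15% in these data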;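 further: 0% = DMSO wells and 100% = excess unlabeled TNYL-RAW peptide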
Target sequence (P54760 whole entry, looked up, the tested form may be a part): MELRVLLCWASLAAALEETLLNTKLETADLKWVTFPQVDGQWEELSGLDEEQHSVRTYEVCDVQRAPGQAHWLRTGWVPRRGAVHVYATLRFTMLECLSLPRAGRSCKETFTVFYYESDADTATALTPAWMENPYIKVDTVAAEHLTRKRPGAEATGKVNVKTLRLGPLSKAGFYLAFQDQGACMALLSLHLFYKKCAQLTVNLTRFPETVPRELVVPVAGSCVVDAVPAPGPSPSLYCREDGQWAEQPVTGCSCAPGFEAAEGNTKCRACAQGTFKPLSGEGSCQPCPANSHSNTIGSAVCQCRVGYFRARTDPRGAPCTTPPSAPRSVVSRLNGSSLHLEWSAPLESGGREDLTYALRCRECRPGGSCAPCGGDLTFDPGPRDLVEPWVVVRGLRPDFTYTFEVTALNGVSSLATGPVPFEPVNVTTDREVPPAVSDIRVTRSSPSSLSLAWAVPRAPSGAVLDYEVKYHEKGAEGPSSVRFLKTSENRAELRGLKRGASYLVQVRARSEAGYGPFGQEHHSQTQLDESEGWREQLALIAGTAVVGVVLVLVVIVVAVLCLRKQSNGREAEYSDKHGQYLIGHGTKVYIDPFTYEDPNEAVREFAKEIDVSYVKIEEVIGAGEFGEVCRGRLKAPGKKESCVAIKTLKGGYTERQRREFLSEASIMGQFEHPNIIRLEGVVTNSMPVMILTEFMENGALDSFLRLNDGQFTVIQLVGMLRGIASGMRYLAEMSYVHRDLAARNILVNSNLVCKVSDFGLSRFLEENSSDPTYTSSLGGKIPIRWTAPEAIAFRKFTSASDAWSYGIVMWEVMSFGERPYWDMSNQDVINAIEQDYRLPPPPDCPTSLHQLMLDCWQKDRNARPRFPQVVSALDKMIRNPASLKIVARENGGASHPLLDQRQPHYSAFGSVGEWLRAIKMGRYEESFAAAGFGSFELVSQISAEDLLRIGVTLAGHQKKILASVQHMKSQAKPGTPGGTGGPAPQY
CYP2C9 inhib = human CYP2C9 inhibition | 96,000 tested, 20% active | CYP2C9 Supersomes, luciferin-H conversion, luminescence | AID 777 | inhibition, % at 5 µM | P11712;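 active means blocking of liver enzyme CYP2C9 beyond about 50% at 5 µM, limit read from the data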
CYP2C19 act = cytochrome P450 2C19 (human) activation. AID 1025. activation factor at 5 µM. recombinant CYP2C19, luciferin-H EGE luminescence; stronger effect = higher value; 0 = fully inhibited enzyme, 1 = untreated enzyme. 96,000 tested, under 10 active. P33261;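 active means activation factor of at least 2 at 5 µM in the primary screen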;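 further: 0 = wells with 2.5 mM tranylcypromine and 1 = vehicle-only wells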
* marks the source's active call; other numbers are inactive results; . = no result given. Rows were chosen to be rich in hits. Some 27% of all compounds tested hit in one or more screens of this group.

SMILES	CYP2C19 inh	CYP2C9 activ	EphB4 ephrin blk	CYP2C9 inhib	CYP2C19 act
Cc1ccc(C)c(OCC(O)CN2CCCCC2C)c1 (stereo not given)	53*	1.1	-6	-10	0.5
O=C(Nc1cccc(S(=O)(=O)N2CCOCC2)c1)c1cc2c(s1)CCC2	52*	0	-1	97*	0.5
COc1ccccc1NC(=O)c1ccccc1NS(C)(=O)=O	-2	0.8	4	19	1
COc1ccc(OC)c(NS(=O)(=O)c2ccc(NC(=O)C3COc4ccccc4O3)cc2)c1 (stereo not given)	57*	0.9	-2	11	0.4
Cn1c(CO)cnc1SCc1c(Cl)cccc1Cl	82*	0.8	0	21	0.2
CSCSC1=C(C#N)C(c2ccc(Cl)cc2)C(C(C)=O)=C(C)N1 (stereo not given)	98*	0	5	100*	0
COc1ccc(Cl)cc1S(=O)(=O)N1CCCC(C(=O)NCC(N)=O)C1 (stereo not given)	.	.	-15	.	.
COCCCn1c(=NC(=O)c2ccc3c(c2)OCO3)c(C#N)cc2c(=O)n3cccc(C)c3nc21	-2	0.9	.	6	1
CCOC(=O)c1cnc(SC2CC(=O)N(c3cccc(OC)c3)C2=O)nc1N (stereo not given)	36	0.3	-4	73*	0.6
CC1CC(C)CN(CCCn2c(=S)[nH]c3ccccc3c2=O)C1 (stereo not given)	28	1	3	4	0.7
COc1ccc(-c2csc(NCc3ccco3)n2)cc1	24	0.9	.	11	0.8
C=CCc1cccc(CNc2nc3ccccc3n2CCN2CCOCC2)c1O	16	0.8	-2	22	0.8
N#C/C(=C1/CCCCCN1)c1nnc2n1CCCCC2	2	1	-3	-4	1
CCC(C)(C)n1nnnc1C(c1ccccn1)N1CCN(c2cccc(OC)c2)CC1 (stereo not given)	.	.	3	.	.
COc1ccc(CNC(=O)c2cc(-c3ccco3)on2)cc1	21	0.9	-2	15	0.8
O=C(NCc1cccs1)c1cc2c(s1)CS(=O)(=O)C2	9	0.8	4	20	0.9
O=C(NCc1ccc(OC(F)(F)F)cc1)C1CC(c2ccccc2[N+](=O)[O-])=NO1 (stereo not given)	23	3.1*	1	-213	0.8
CCCn1nnnc1SCC(=O)N(C(C)C)C(C)C	72*	1	.	-1	0.3
Nc1[nH]n2c(=O)cc(-c3ccccc3)nc2c1N=Nc1ccccc1	2	0.6	4	39	1
COc1ccc(NC(=O)CN2CCN(CC(=O)Nc3ccc4c(c3)OCO4)CC2)cc1	18	0.8	.	18	0.8
O=C(Nc1ccccc1)c1ccc2nc(-c3ccco3)c(-c3ccco3)nc2c1	61*	0.3	2	67*	0.4
COc1cc(S(=O)(=O)N(Cc2ccccn2)Cc2ccco2)ccc1-n1cnnn1	.	.	1	.	.
C=CCn1c(SCC(=O)O)nnc1-c1cccs1	-15	0.9	-5	13	1.2
COc1ccccc1CN(C(=O)c1ccco1)C(C(=O)NC1CCCC1)c1ccncc1 (stereo not given)	63*	0.6	0	42	0.4
COc1cc(OC)cc(C(=O)N2c3ccc(F)cc3CCC2C)c1 (stereo not given)	54*	0.8	0	20	0.5
SMILES	CYP2C19 inh	CYP2C9 activ	EphB4 ephrin blk	CYP2C9 inhib	CYP2C19 act
CCCC1=C(C(=O)OCC)C(c2ccc(NC(C)=O)cc2)NC(=O)N1 (stereo not given)	3	1	-1	5	1
Cc1cc(C)nc(NS(=O)(=O)c2ccc(N3C(=O)C4CC=C(Cl)CC4C3=O)cc2)n1 (stereo not given)	3	1	-1	2	1
CC(C)C(c1nnnn1Cc1ccccc1)N1CCN(Cc2ccco2)CC1 (stereo not given)	9	0.8	-2	20	0.9
Cc1cccc(NC(=O)CSc2nc3ccccc3c3nc(CCc4c(C)n[nH]c4C)nn23)c1	66*	0.1	2	88*	0.3
O=C(CN1CCN(Cc2ccccc2)CC1)Nc1ccc(Cl)cn1	9	0.8	3	15	0.9
CCOC(=O)c1sc(N)c(C#N)c1COC(=O)CNC(=O)c1ccccc1	42	0.3	0	73*	0.6
Cc1ccc(-c2nnn(CC(=O)N(c3ccccc3F)C(CC(C)C)C(=O)NCC3CCCO3)n2)cc1 (stereo not given)	24	0.5	-2	45	0.8
Cc1ccccc1OCC(=O)Nc1cccc(N(C)S(C)(=O)=O)c1	69*	0.2	2	79*	0.3
CCOc1cc(C(=O)NCc2nnc(SCC(=O)OC)n2C)cc(OCC)c1OCC	4	0.6	.	38	1
CCCCOC(=O)Nc1ccc(C(C)C)cc1	.	.	5	.	.
COc1ccccc1OCCCn1c(=O)sc2ccccc21	100*	0.3	-2	74*	0
C=CCn1cc(C(=O)NCC2CCCO2)c(=O)c2cc(S(=O)(=O)N3CCCCCC3)ccc21 (stereo not given)	7	0.5	-7	55*	0.9
CC(=O)N(CN1C(=O)c2ccccc2C1=O)c1ccccc1	59*	0.7	3	29	0.4
O=C(c1cccs1)N(Cc1ccco1)C1CCS(=O)(=O)C1 (stereo not given)	56*	1.1	-8	-5	0.4
CC(C)NS(=O)(=O)c1ccc(OCC(=O)Nc2ccccc2F)cc1	15	0.7	2	34	0.8
CCOc1ccccc1C(=O)Nc1ccc(S(=O)(=O)N2CCOCC2)cc1	54*	3.3*	10	-230	0.5
O=C(CCCn1c(=O)c2ccccc2n(Cc2ccccc2)c1=O)NCc1ccco1	90*	0.7	3	33	0.1
COc1cc(C(=O)N(CCCO)Cc2cc3ccc(C)c(C)c3[nH]c2=O)cc(OC)c1OC	-9	0.9	3	6	1.1
COc1ccc(CCNC(=O)CC2Nc3ccccc3NC2=O)cc1OC (stereo not given)	21	0.7	-10	27	0.8
O=C(NCc1ccccc1)c1c[nH]c2ccc(S(=O)(=O)Nc3ccc4c(c3)OCCO4)cc2c1=O	32	0.1	-3	89*	0.7
CCC(C)c1ccc(OCCCCN2CCOCC2)cc1 (stereo not given)	57*	1	6	-2	0.4
Cc1cc(C(=O)OCC(=O)Nc2ncc(C(F)(F)F)cc2Cl)c(C)o1	4	0.9	-6	10	1
CCS(=O)(=O)N1CCC(C(=O)NCc2ccc(F)cc2Cl)CC1	-3	1.1	-2	-12	1
CCC(Sc1nc(C)cc(=O)[nH]1)C(=O)Nc1nc(-c2ccccc2)cs1 (stereo not given)	71*	0.1	3	88*	0.3
Cc1cccc2cc(CN(Cc3ccco3)S(=O)(=O)c3ccc4c(c3)OCCO4)c(=O)[nH]c12	77*	0.4	-2	56*	0.2
CCOCCCNC(=O)C(c1ccc(C)cc1)N(Cc1ccc2c(c1)OCO2)C(=O)c1cnccn1 (stereo not given)	17	1	5	1	0.8
